{"source": "the supplement of paper PMC3334620", "note": "Over roughly 33,000 sequences, “E-score (-0.5 to 0.5)” has its median near -0.035; the highest 2% begin near 0.34. For the sample, the highest values were picked, then their nearest neighbours and some sequences at random.", "data": [{"target": "T1, Mot3 (UniProt P54785)", "T1 sequence": "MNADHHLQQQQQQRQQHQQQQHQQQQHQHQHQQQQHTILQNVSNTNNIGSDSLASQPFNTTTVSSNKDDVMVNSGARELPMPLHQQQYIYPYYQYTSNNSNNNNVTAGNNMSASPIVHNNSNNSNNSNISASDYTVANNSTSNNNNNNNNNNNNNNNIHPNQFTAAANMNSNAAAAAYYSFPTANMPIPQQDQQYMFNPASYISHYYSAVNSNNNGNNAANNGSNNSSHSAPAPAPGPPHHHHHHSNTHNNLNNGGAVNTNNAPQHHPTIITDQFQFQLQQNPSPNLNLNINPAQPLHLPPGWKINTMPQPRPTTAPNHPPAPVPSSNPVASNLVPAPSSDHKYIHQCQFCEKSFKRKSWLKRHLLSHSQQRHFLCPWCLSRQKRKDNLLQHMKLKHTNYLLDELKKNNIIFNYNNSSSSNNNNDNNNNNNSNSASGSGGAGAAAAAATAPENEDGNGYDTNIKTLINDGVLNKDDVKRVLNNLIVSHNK", "assay": "PBM E-score (8-mer binding enrichment) (E-score (-0.5 to 0.5)); higher = stronger / more preferred TF binding", "settings": "protein concentration: 200 nM; construct: GST-full length", "procedure,_shortened": "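Yeast transcription factors, full-length or as DNA-binding domains, were expressed with a GST tag using PURExpress in vitro transcription/translation. At about 100-200 nM they were applied to universal all-10-mer Agilent arrays, double-stranded by primer extension on fresh or once-stripped slides. Fluorescent anti-GST detected bound protein, and masliner normalised the scans. E-scores for ungapped eight-base words, pooled with reverse complements, came from the Universal PBM Analysis Suite.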", "values": [{"sequence": "AAGGAAGA", "PBM E-score": -0.0092}, {"sequence": "AACACACA", "PBM E-score": 0.34}, {"sequence": "TAGGGGGA", "PBM E-score": -0.264}, {"sequence": "AAGGAAAA", "PBM E-score": 0.417}, {"sequence": "ACAGACGT", "PBM E-score": 0.119}, {"sequence": "AGGAAAAT", "PBM E-score": 0.416}, {"sequence": "AAGGTATT", "PBM E-score": 0.16}, {"sequence": "CTCAGGGC", "PBM E-score": -0.29}, {"sequence": "TAAATGTA", "PBM E-score": 0.346}, {"sequence": "TACTTTGA", "PBM E-score": 0.0853}, {"sequence": "GGGAGGAA", "PBM E-score": -0.11}, {"sequence": "CCCTTGCC", "PBM E-score": 0.0298}, {"sequence": "CAGTTAGC", "PBM E-score": -0.274}, {"sequence": "GTCGGGAA", "PBM E-score": -0.104}, {"sequence": "CATGTTAA", "PBM E-score": 0.411}, {"sequence": "TAGTTCCA", "PBM E-score": 0.00515}, {"sequence": "GTTTCCAA", "PBM E-score": -0.12}, {"sequence": "AGGTCTTC", "PBM E-score": -0.0921}, {"sequence": "CCACGGTC", "PBM E-score": -0.385}, {"sequence": "CCCATCTC", "PBM E-score": -0.269}, {"sequence": "GACATGAA", "PBM E-score": 0.274}, {"sequence": "GAAATACA", "PBM E-score": 0.328}, {"sequence": "ATGAATGG", "PBM E-score": -0.0783}, {"sequence": "ATAGGCAC", "PBM E-score": 0.491}, {"sequence": "AAGAACGG", "PBM E-score": -0.266}, {"sequence": "CCCTTCGA", "PBM E-score": 0.0666}, {"sequence": "GCATCGCA", "PBM E-score": -0.36}, {"sequence": "TATTTAAA", "PBM E-score": 0.231}, {"sequence": "CGAAGGCG", "PBM E-score": 0.193}, {"sequence": "CTCGAGAG", "PBM E-score": -0.177}, {"sequence": "GCTAGGCA", "PBM E-score": 0.446}, {"sequence": "AAGGCAGG", "PBM E-score": 0.231}, {"sequence": "ATCATGTC", "PBM E-score": 0.245}, {"sequence": "CTAGGAGC", "PBM E-score": -0.225}, {"sequence": "GGTATGTA", "PBM E-score": 0.343}, {"sequence": "AGTACACA", "PBM E-score": 0.313}, {"sequence": "AATTTACA", "PBM E-score": 0.382}, {"sequence": "CGATGTAG", "PBM E-score": 0.103}, {"sequence": "GTGGTCTA", "PBM E-score": -0.279}, {"sequence": "GCACAACC", "PBM E-score": -0.0592}, {"sequence": "ATCAGGAA", "PBM E-score": 0.343}, {"sequence": "ATCGTGTA", "PBM E-score": 0.39}, {"sequence": "CTTGCCGC", "PBM E-score": -0.231}, {"sequence": "ACTTGTTC", "PBM E-score": 0.162}, {"sequence": "ACTGGGCG", "PBM E-score": -0.198}, {"sequence": "ACTTCTGA", "PBM E-score": -0.101}, {"sequence": "CGAGACCC", "PBM E-score": -0.0978}, {"sequence": "ATTAAGGC", "PBM E-score": 0.378}, {"sequence": "ATAGGCTA", "PBM E-score": 0.0381}, {"sequence": "GCTGTGTA", "PBM E-score": 0.354}, {"sequence": "TCGATAGA", "PBM E-score": -0.0212}, {"sequence": "GAAAGGCA", "PBM E-score": 0.469}, {"sequence": "CCACTCGA", "PBM E-score": -0.0827}, {"sequence": "GGGAACTA", "PBM E-score": -0.0385}, {"sequence": "ATCTGAAC", "PBM E-score": -0.219}, {"sequence": "CATTCCGC", "PBM E-score": -0.146}, {"sequence": "AAAGTGGG", "PBM E-score": -0.0287}, {"sequence": "AGAATGGA", "PBM E-score": -0.0583}, {"sequence": "CAGTGGCG", "PBM E-score": -0.266}, {"sequence": "CAGTTCCC", "PBM E-score": -0.174}, {"sequence": "AGTGTACA", "PBM E-score": 0.273}, {"sequence": "AGGGCAAA", "PBM E-score": -0.0247}, {"sequence": "ACTCCAGG", "PBM E-score": 0.0384}, {"sequence": "ATCAGCCC", "PBM E-score": -0.272}, {"sequence": "CCAGGAAA", "PBM E-score": 0.324}, {"sequence": "CGGAACCG", "PBM E-score": -0.249}, {"sequence": "GGACGCTA", "PBM E-score": -0.206}, {"sequence": "AGTACATC", "PBM E-score": 0.166}, {"sequence": "ATACCTAA", "PBM E-score": 0.071}, {"sequence": "GAGGCTAA", "PBM E-score": -0.134}, {"sequence": "TCAAGTCA", "PBM E-score": 0.0447}, {"sequence": "AATAGGAA", "PBM E-score": 0.415}, {"sequence": "TACATGCA", "PBM E-score": 0.361}, {"sequence": "ACCGCGAA", "PBM E-score": -0.0635}, {"sequence": "ACGGTACG", "PBM E-score": -0.0434}, {"sequence": "AAAGGAAG", "PBM E-score": 0.059}, {"sequence": "CGGCAATA", "PBM E-score": 0.0917}, {"sequence": "GGTGTTAA", "PBM E-score": 0.28}, {"sequence": "AAGGAAGG", "PBM E-score": 0.176}, {"sequence": "CGTATGCA", "PBM E-score": -0.0506}, {"sequence": "ATCAGGAC", "PBM E-score": -0.157}, {"sequence": "ACGTGTCT", "PBM E-score": 0.14}, {"sequence": "CCTGTGAA", "PBM E-score": 0.254}, {"sequence": "CAGTGTAC", "PBM E-score": 0.0758}, {"sequence": "AATAGGCA", "PBM E-score": 0.479}, {"sequence": "AAGTACCT", "PBM E-score": 0.338}, {"sequence": "CCGCTAAC", "PBM E-score": -0.0566}, {"sequence": "GTCAGAGA", "PBM E-score": -0.242}, {"sequence": "CTTAGAAG", "PBM E-score": -0.209}, {"sequence": "ATCATGTA", "PBM E-score": 0.392}, {"sequence": "GCGTTTCC", "PBM E-score": 0.0476}, {"sequence": "AGTGAGCC", "PBM E-score": -0.0781}, {"sequence": "CTTTGTAC", "PBM E-score": 0.193}, {"sequence": "AACAGCTC", "PBM E-score": -0.162}, {"sequence": "CGTGTACC", "PBM E-score": 0.277}, {"sequence": "TTAGGGAA", "PBM E-score": 0.0178}, {"sequence": "CTACATTC", "PBM E-score": 0.0249}, {"sequence": "ACTAGGCA", "PBM E-score": 0.425}, {"sequence": "CCTCTTAC", "PBM E-score": -0.0603}, {"sequence": "GGGGCACC", "PBM E-score": -0.152}, {"sequence": "CCATGTGA", "PBM E-score": 0.141}, {"sequence": "AGAAGGCT", "PBM E-score": -0.0686}, {"sequence": "ACACCTTG", "PBM E-score": 0.193}, {"sequence": "CGTGTCAA", "PBM E-score": 0.342}, {"sequence": "GGGCTAAA", "PBM E-score": -0.189}, {"sequence": "ACATGATC", "PBM E-score": 0.385}, {"sequence": "AATTACCC", "PBM E-score": -0.0825}, {"sequence": "GCCCAACA", "PBM E-score": 0.146}, {"sequence": "GTACCTAC", "PBM E-score": 0.405}, {"sequence": "AGGAAAAA", "PBM E-score": 0.352}, {"sequence": "CGGCCGGA", "PBM E-score": -0.264}]}]}
